Values joined by “and” are separate entries in the source; they are usually repeats but may differ in a detail not shown here. Equal values may be shown once. Active and inactive are the calls of the source. The rule behind the calls is not given here.
Assay: inhibition of 3D7 malaria parasite growth – strain 3D7 (AID 2306);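 note: 0% = DMSO wells and 100% = chloroquine plus artemisinin control wells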
Conditions: P. falciparum 3D7 erythrocytic growth, LDH absorbance, 72 h; at 2 µM; stronger effect = higher value

| Structure (SMILES) | growth inhibition |
| --- | --- |
| COCCNCc1ccc(-c2ccc(CN(C(=O)Nc3ccccc3)C3CCN(Cc4ccccc4)CC3)cc2)cc1 | 98% (active) |
| Cc1csc(-c2ccc3[nH]cc(C4=CCN(C)CC4)c3c2)n1 | 93% (active) |
| CCCCn1c(C)c(C(=O)OCC)c2cc(OC(C)=O)c(Br)cc21 | 98% (active) |
| Cc1csc(NC2=NCCN2)n1 | 99% (active) |
| O=[N+]([O-])c1ccc(Oc2c(Cl)cc(S(=O)(=O)NC3CCC(CN4CCC(c5c[nH]c6ccccc56)CC4)CC3)cc2Cl)c(Cl)c1 (stereo not given) | 100% (active) |
| CN1CC=C(c2c[nH]c3ccc(OCc4ccccc4)cc23)CC1 | 95% (active) |
| COc1ccc(CC(C)NCC(O)c2ccc(Cl)c(Cl)c2)cc1 (stereo not given) | 98% (active) |
| COC(=O)c1ccc(CC(C)NCC(O)c2ccccc2Cl)cc1 (stereo not given) | 94% (active) |
| Cc1cc(C(=O)NC2CCN(CC3(c4ccc(Cl)cc4)CCC3)CC2)on1 | 98% (active) |
| O=C(/C=C/c1cc(F)cc(C(F)(F)F)c1)N1CCC(CN2CCC(c3c[nH]c4ccccc34)CC2)CC1 | 101% (active) |
| CS(=O)(=O)Nc1ccc2[nH]cc(C3CCN(CC4CCC(NC(=O)/C=C/c5ccc(Cl)c(Cl)c5)CC4)CC3)c2c1 (stereo not given) | 100% (active) |
| c1ccc2c(NCCCCCCCCCNc3c4ccccc4nc4ccccc34)c3ccccc3nc2c1 | 100% (active) |
| CC(Cc1ccc(Oc2ccccc2)cc1)NCC(O)c1cccc(C(F)(F)F)c1 (stereo not given) | 98% (active) |
| COC(=O)/C=C/c1ccc(C[C@@H](C)NC[C@H](O)c2cccc(C(F)(F)F)c2)cc1 | 97% (active) |
| CC[C@H]1CN2CC[C@H]1C[C@H]2[C@H](O)c1cc(-c2ccccc2C)nc2ccc(OC)cc12 | 100% (active) |
| O=C(/C=C/c1cccc2ccccc12)NC1CCC(CN2CCC(c3c[nH]c4ccccc34)CC2)CC1 (stereo not given) | 101% (active) and 100% (active) |
| CN(c1cc(NC(=O)c2cccs2)ccn1)C1CCN(Cc2ccccc2)CC1 | 92% (active) |
| Oc1ccccc1CNCC(O)c1cc(C(F)(F)F)cc(C(F)(F)F)c1 (stereo not given) | 99% (active) |
| Cn1cc(CN2CCC(CCOC(c3ccccc3)c3ccccc3)CC2)cn1 | 99% (active) |
| COc1ccc(-c2ccccc2)cc1NC(=S)NC1CCC(CN2CCC(c3c[nH]c4ccccc34)CC2)CC1 (stereo not given) | 102% (active) and 100% (active) |

| Structure (SMILES) | growth inhibition |
| --- | --- |
| C=CCOc1ccccc1CNCC(O)c1cccc(C(F)(F)F)c1 (stereo not given) | 99% (active) |
| O=C(Nc1ccc(Oc2ccccc2)cc1)NC1CCC(CN2CCC(c3c[nH]c4ccccc34)CC2)CC1 (stereo not given) | 101% (active) |
| CC[C@H]1CN2CC[C@@H]1C[C@H]2[C@H](O)c1cc(N2CCC(CO)CC2)nc2ccc(OC)cc12 | 99% (active) |
| O=[N+]([O-])c1ccc(Oc2c(Cl)cc(S(=O)(=O)N3CCC(CN4CCC(c5c[nH]c6ccccc56)CC4)CC3)cc2Cl)c(Cl)c1 | 100% (active) |
| OC(CNC1CCCCCCC1)c1ccc(Cl)c(Cl)c1 (stereo not given) | 100% (active) |
| Cc1[nH]c2ccccc2c1C1=CCN(CCCCCC23CCCc4cccc(c42)NC3=O)CC1 (stereo not given) | 94% (active) |
| CC[C@H]1CN2CC[C@H]1C[C@H]2C(O)c1cc(OC)nc2ccccc12 (stereo not given in full) | 100% (active) |
| CCCc1c(C(=O)NC2CCC(CN3CCC(c4c[nH]c5ccccc45)CC3)CC2)cnn1-c1c(Cl)cc(Cl)cc1Cl (stereo not given) | 100% (active) |
| C/C=C1/CN2CC[C@H]1C[C@H]2[C@H](O)c1ccnc2ccc(OC)cc12 | 99% (active) |
| O=C(/C=C/c1ccc(Cl)c(Cl)c1)NCCCCCN1C2CCC1CC(c1c[nH]c3ccccc13)C2 (stereo not given) | 98% (active) |
| C1=C(c2c[nH]c3ccccc23)CCN(Cc2ccccc2)C1 | 91% (active) |
| CC[C@H]1CN2CC[C@H]1C[C@H]2[C@H](O)c1cc(-c2ccc(F)cc2)nc2ccc(OC)cc12 | 99% (active) |
| Cc1[nH]c2ccccc2c1C1=CCN(CCN2CCCc3c(Br)cccc3C2=O)CC1 | 95% (active) |
| CN1CCC(N(C)c2nccc(N3CCN(Cc4cncn4Cc4ccccc4)CC3)n2)CC1 | 100% (active) |
| CCCCCCCc1cc(O)c2c3c(c(=O)oc2c1)CN(C)CC3 | 97% (active) |
| O=C(/C=C/c1cccs1)NC1CCC(CN2CCC(c3c[nH]c4ccccc34)CC2)CC1 (stereo not given) | 82% (active) |
| CN(C)CCCn1cc(C(=O)OC2C[C@H]3CC[C@@H](C2)N3C)c2cc(-c3ccccc3)ccc21 (stereo not given in full) | 97% (active) |
| O=C(c1cc(C(F)(F)F)cc(C(F)(F)F)c1)N1CC[C@H](CCN2CCC3(CC2)C(=O)NCN3c2ccccc2)C[C@H]1Cc1ccc(Cl)c(Cl)c1 | 100% (active) |
| Cc1cc(O)cc2c(C3CCN(CC4CCC(NC(=O)/C=C/c5ccccc5Cl)CC4)CC3)c[nH]c12 (stereo not given) | 99% (active) |
| CC[C@H]1CN2CC[C@H]1C[C@H]2[C@H](O)c1ccnc2ccc(C#N)cc12 | 100% (active) |

From PubChem BioAssay
